According to PubChem BioAssay AID977607 (Broad Institute, 2014):
Screen size: about 1,500 compounds; about 460 (31%) were called active. About 1% were inconclusive and are not listed.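 Rule for the calls: active = curve reaches 40% activation over neutral controls at an AC40 no higher than the top valid tested concentration; inconclusive = no clear call, values can overlap the other calls; inactive = signal moving opposite to the expected increase, and the rest.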 A selection follows. Measured potencies and affinities stand elsewhere.

Assay: GLuc-reported insulin release enhancers, glucose-stimulated beta cells – cell-based, INS-1E, Gaussia luciferase, luminescence, cherry-pick, set 2, dose response (AID 977607);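 note: 0% = median of the plate neutral control wells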
Details: INS-1E GLuc insulin secretion reporter, 2-3 h, hits give high values; at 35 µM, 100% = signal doubled over neutral wells unless noted

Max activation, inactive:
CCOC(=O)C1CCCN(C(=O)c2cccnc2Oc2ccccc2)CC1 (stereo unspecified) 48.6% [at 1.2 µM, 100% = signal doubled over neutral wells]
COc1ccc(CCNCc2cc3ccc(C)cc3[nH]c2=O)cc1OC 20.9% [at 11 µM, 100% = signal doubled over neutral wells]
COC(=O)[C@]1(Cc2ccccc2)N[C@H](CN(C)C(=O)Nc2ccc(C)cc2)[C@@H]2C(=O)N(C)C(=O)[C@@H]21 -13.8% [at 11 µM, 100% = signal doubled over neutral wells]
O=C(Nc1ccc(S(=O)(=O)N2CCOCC2)cc1)c1ccc(=O)[nH]c1 -14.6% [at 0.046 µM, 100% = signal doubled over neutral wells]
O=C(NCc1ccc(Cl)cc1)c1cc(=O)[nH]c2ccc(S(=O)(=O)N3CCOCC3)cc12 27.5% [at 0.005 µM, 100% = signal doubled over neutral wells]
CCN(Cc1ccccc1)S(=O)(=O)c1ccccc1Br -30.7%
CC/C(O)=C1\C(=O)CC(C)(C)CC1=Nc1ccccc1C -12.4% [at 0.046 µM, 100% = signal doubled over neutral wells]
CCCC(=O)Nc1ccc(N2CCN(S(C)(=O)=O)CC2)cc1 -16% [at 11 µM, 100% = signal doubled over neutral wells]
CCc1onc(C)c1C(=O)Nc1ccc(N2CCOCC2)cc1 -20.7% [at 11 µM, 100% = signal doubled over neutral wells]
CCn1c(C)nc2cc(S(=O)(=O)C(F)(F)F)ccc21 -18% [at 0.135 µM, 100% = signal doubled over neutral wells]
COC(=O)c1scc(C)c1NC(=O)CC1NCCNC1=O (stereo unspecified) -9.21% [at 0.0016 µM, 100% = signal doubled over neutral wells]
O=C(O)c1ccc(S(=O)(=O)NCc2ccc3c(c2)OCO3)cc1 -14.4% [at 0.42 µM, 100% = signal doubled over neutral wells]
O=C(c1ccc2c(c1)OCO2)N1CCN(S(=O)(=O)c2ccccc2)CC1 -16.9% [at 0.42 µM, 100% = signal doubled over neutral wells]
COc1ccc(S(=O)(=O)N(C)c2ccc(C(=O)NCC3CCCO3)cc2)cc1OC (stereo unspecified) -7.27% [at 1.2 µM, 100% = signal doubled over neutral wells]
CC(=O)c1cccc(Nc2ncnc3ccc(Br)cc23)c1 -20.3% [at 0.0016 µM, 100% = signal doubled over neutral wells]
COC(=O)COc1ccc(C)cc1-n1nc2ccccc2n1 22.5%
COc1cccc(-c2nnn(CC(=O)O)n2)c1 -16%
CCOc1cc(C(=O)N(C)CC(=O)Nc2cccc3ccccc23)ccc1OC 18.1% [at 11 µM, 100% = signal doubled over neutral wells]
CN(C)S(=O)(=O)c1cccc(-c2csc(N/N=C/c3ccco3)n2)c1 -17.2% [at 3.8 µM, 100% = signal doubled over neutral wells]
CCc1cccc(NC(=O)C2CCCN2S(=O)(=O)c2ccc3c(c2)n(C)c(=O)c(=O)n3C)c1 (stereo unspecified) -17.8%
CCOc1cc(OCC)cc(C(=O)Nc2cccnc2)c1 14.6% [at 1.2 µM, 100% = signal doubled over neutral wells]
C=C1[C@@H](O)[C@H](CC(C)C)N(Cc2ccccc2Br)S1(=O)=O -22.8%
COc1ccc(-n2c(-c3ccc(Cl)cc3)c[nH]c2=S)cc1 14.5%
CCCOc1ccc(/C=N/NC(=O)C(=O)Nc2ccccn2)cc1 19.6%
CC(C)CCC(O)(CCC(C)C)C(=O)NN1CCCCC1 26.3% [at 0.015 µM, 100% = signal doubled over neutral wells]
O=c1cc(Cl)[nH]c(=O)n1Cc1ccccc1 -18% [at 0.135 µM, 100% = signal doubled over neutral wells]
Cc1ccc(NC(=O)c2ccccc2-c2ccccc2C(=O)O)cc1C -15.4% [at 0.046 µM, 100% = signal doubled over neutral wells]
Cc1cc(C(=O)Nc2cccc(O)c2)c(C)o1 50.1% [at 0.135 µM, 100% = signal doubled over neutral wells]
CCCn1nc(C(=O)NC2CCCC2)c2ccccc2c1=O 14.9% [at 0.135 µM, 100% = signal doubled over neutral wells]
CCCn1nc(C(=O)NC2CC2)c2ccccc2c1=O -11.7% [at 0.135 µM, 100% = signal doubled over neutral wells]
CCNc1nc(C)nc2c1oc1ccccc12 20.6% [at 11 µM, 100% = signal doubled over neutral wells]
CC(C)Oc1cccc(C(=O)C2CCCN(C(=O)CCc3cnn(C)c3)C2)c1 (stereo unspecified) -16.9% [at 0.0016 µM, 100% = signal doubled over neutral wells]
COCCn1c(=O)[nH]c2cc(C(=O)Nc3cc(OC)c(OC)c(OC)c3)ccc2c1=O -21.3% [at 11 µM, 100% = signal doubled over neutral wells]
Cc1ccnc(NC(=O)Nc2ccc(Br)cc2Cl)c1 -16.6% [at 0.0016 µM, 100% = signal doubled over neutral wells]
CCCCCCc1cc2cc(C(=O)Nc3cccc(OC)c3)c(=O)oc2cc1O -54.3% [at 1.2 µM, 100% = signal doubled over neutral wells]
COc1ccc(Cl)cc1C(=O)Nc1cccc(-c2ccc3nncn3n2)c1 -16.9% [at 0.015 µM, 100% = signal doubled over neutral wells]
